The record followed here is PubChem BioAssay (NCI).

Compounds without any hit were thinned out: in the full panel of roughly 83,000, 20% have a hit.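 Percent growth is the endpoint: 0 to 100 indicates growth inhibition (40 means 60% inhibition), 0 means no net growth, and negative values indicate cell death.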 A number with no mark means an inactive call. Calls of active or inactive are those of the source. Rule for the calls: active = growth percent below 10; inactive = the rest.

Some test systems named below: NCI-H23 lung; NCI-H226 lung; NCI-H322M lung; HOP-62 NSCLC; NCI-H460 lung; HOP-92 NSCLC; NCI-H522 lung; A549/ATCC NSCLC; 786-0 renal; COLO 205 colon; DU-145 prostate; K-562 leukemia; MALME-3M melanoma; MDA-MB-231 breast; RXF 393 renal; SF-268 CNS; SF-295 CNS; SF-539 CNS; UACC-257 melanoma; M14 melanoma.
Common to all, as to assay: NCI-60 one-dose screen, 48 h (100 = growth as untreated, 0 = no growth, -100 = all killed)
Common to all, as to settings: 10 µM unless noted

As to `Cc1ccc(Cc2cnc(NC(=O)c3ccc(/C=C4\SC(=S)N(C)C4=O)cc3)s2)cc1`, the growth is 41.3% in the assay on NCI-H23 lung; 52.5% in the assay on NCI-H226 lung; 35.9% in the assay on NCI-H322M lung; 46.4% with HOP-62 NSCLC; 39.6% with NCI-H460 lung; 48.4% in the assay on HOP-92 NSCLC. Further, the growth was -22.8% (active) with NCI-H522 lung; 43.2% with A549/ATCC NSCLC; 37.8% in the assay with 786-0 renal; 24.4% in the assay with COLO 205 colon; 26.1% in the assay on DU-145 prostate; 23.3% with K-562 leukemia. The growth with MALME-3M melanoma is 25.2%; in the assay on MDA-MB-231 breast, 41.4%; in the assay with RXF 393 renal, 29.4%; in the assay on SF-268 CNS, 38.6%; in the assay on SF-295 CNS it was 8.52% (active); with SF-539 CNS, 12.7%. Moreover, the growth is 30.4% in the assay with UACC-257 melanoma and 20.5% in the assay with M14 melanoma.

Consider `CCN(CC)c1ccnc(CNCCSC(c2ccccc2)(c2ccccc2)c2ccc(C)cc2)c1`, for which the growth in the assay on NCI-H23 lung was -78.7% (active); with NCI-H226 lung it was -73.3% (active); in the assay with NCI-H322M lung it was -10.4% (active); with HOP-62 NSCLC, -89.5% (active); with NCI-H460 lung it was -79.6% (active); in the assay on HOP-92 NSCLC, -83.9% (active). The growth is -80.3% (active) in the assay on NCI-H522 lung; -86.8% (active) with A549/ATCC NSCLC; -93.1% (active) in the assay on 786-0 renal; -76.6% (active) in the assay with COLO 205 colon; -59.7% (active) with DU-145 prostate; -45.1% (active) with K-562 leukemia. Also, the growth is -93.1% (active) in the assay on MALME-3M melanoma; -97.7% (active) in the assay with MDA-MB-231 breast; -87.5% (active) in the assay on RXF 393 renal; -55.8% (active) in the assay on SF-268 CNS; -97% (active) in the assay on SF-295 CNS; -97.5% (active) in the assay with SF-539 CNS. Moreover, the growth is -90.1% (active) in the assay with UACC-257 melanoma and -87.2% (active) with M14 melanoma.

`COc1cc2oc(-c3cccc(NC(=O)[C@H](Cc4ccccc4)NC(=O)OC(C)(C)C)c3)cc(=O)c2c(OC)c1OC`: the growth in the assay on NCI-H23 lung is 39.1%; in the assay on NCI-H226 lung, 28%; in the assay on NCI-H322M lung, 46.1%; in the assay with HOP-62 NSCLC it was 49%; with NCI-H460 lung it was 11.5%; with HOP-92 NSCLC, 61.7%. Moreover, the growth in the assay on NCI-H522 lung was 30.3%; in the assay with A549/ATCC NSCLC, 24.7%; in the assay on 786-0 renal, 43.8%; in the assay with COLO 205 colon, 33.8%; with DU-145 prostate, 35.7%; in the assay with K-562 leukemia it was 23%. In addition, the growth was 35% in the assay on MALME-3M melanoma; 42.7% in the assay with MDA-MB-231 breast; 31% in the assay with RXF 393 renal; 62% in the assay on SF-268 CNS; 36.8% with SF-295 CNS; 43.1% in the assay with SF-539 CNS. Further, the growth with UACC-257 melanoma was 75.5%; in the assay on M14 melanoma, 51.7%.

In the case of `O=C(/C=C/Nc1ccc(Cl)cc1)c1ccc2c(c1)Nc1ccccc1S2`, the growth in the assay with NCI-H23 lung is 33.1%; with NCI-H226 lung it was 8.89% (active); in the assay with NCI-H322M lung, 59.5%; in the assay with HOP-62 NSCLC, -27.5% (active); in the assay on NCI-H460 lung it was 13.3%; in the assay on HOP-92 NSCLC it was 13.6%. Further, the growth in the assay on NCI-H522 lung was 34.9%; in the assay on A549/ATCC NSCLC, 43.1%; with 786-0 renal it was -6.27% (active); in the assay on COLO 205 colon, 62.5%; with DU-145 prostate, 33.5%; with K-562 leukemia, 49.2%. Further, the growth in the assay on MALME-3M melanoma was 50.7%; with MDA-MB-231 breast, 26.8%; in the assay with RXF 393 renal it was 14.5%; in the assay on SF-268 CNS, 42.3%; in the assay on SF-295 CNS, 23.4%; in the assay with SF-539 CNS it was 8% (active). The results for the growth in the assay with UACC-257 melanoma and in the assay on M14 melanoma were 74.5% and 49.5%, respectively.

Take `CC(=O)OC[C@@]1(C)C2CC[C@]3(C)C(CC=C4C5CC(C)(C)CC[C@]5(C(=O)Nc5ccc(C)cc5)CC[C@]43C)[C@@]2(C)C[C@@H](OC(C)=O)[C@@H]1OC(C)=O` (stereo not given in full): the growth in the assay with NCI-H23 lung was 49.3%; in the assay with NCI-H226 lung it was 50.6%; in the assay on NCI-H322M lung, 72.8%; in the assay on HOP-62 NSCLC, 44.4%; in the assay on NCI-H460 lung, 13.5%; in the assay on HOP-92 NSCLC it was 55.8%. In addition, the growth with NCI-H522 lung is 48.9%; in the assay on A549/ATCC NSCLC, 41.4%; in the assay with 786-0 renal, 57.1%; with COLO 205 colon it was 48.8%; with DU-145 prostate it was 49%; in the assay on K-562 leukemia, 21.6%. For the same molecule, the growth with MALME-3M melanoma was 60.6%; with MDA-MB-231 breast it was 66.1%; in the assay on RXF 393 renal, 82.2%; in the assay with SF-268 CNS it was 57.4%; with SF-295 CNS, 31.2%; in the assay with SF-539 CNS, 43.1%. Moreover, the growth was 23.9% in the assay on UACC-257 melanoma and 51.9% in the assay with M14 melanoma.

Take `O=C(N=Nc1c(O)[nH]c2ccc([N+](=O)[O-])cc12)c1ccc2nc(-c3ccccc3)[nH]c2c1`: the growth in the assay with NCI-H23 lung is 64.7%; with NCI-H226 lung it was 60.1%; in the assay on NCI-H322M lung, 104%; in the assay on HOP-62 NSCLC it was 100%; in the assay on NCI-H460 lung, 100%; in the assay on HOP-92 NSCLC, 30.8%. In addition, the growth was 17.8% in the assay on NCI-H522 lung; 106% in the assay on A549/ATCC NSCLC; 91.4% in the assay with 786-0 renal; 28.4% in the assay on COLO 205 colon; 57.9% in the assay with DU-145 prostate; 48.1% in the assay with K-562 leukemia. For the same molecule, the growth is 30.7% in the assay on MALME-3M melanoma; 59.5% with MDA-MB-231 breast; 74.6% in the assay with RXF 393 renal; 53.3% in the assay on SF-268 CNS; 102% in the assay with SF-295 CNS; 6.74% (active) with SF-539 CNS. Also, the growth with UACC-257 melanoma was 84.6%; in the assay with M14 melanoma, 83.8%.

With `COc1ccc2oc3c4[nH]c5ccccc5c4c4c(c3c2c1)C(=O)N(C(=O)OC(C)(C)C)C4=O`, the growth in the assay with NCI-H23 lung is -19.9% (active); in the assay on NCI-H226 lung, -1.92% (active); in the assay with NCI-H322M lung it was 3.12% (active); in the assay with HOP-62 NSCLC it was -18% (active); with NCI-H460 lung, 4.57% (active); in the assay with HOP-92 NSCLC, -14.6% (active). In addition, the growth with NCI-H522 lung was -30.7% (active); with A549/ATCC NSCLC, 0.48% (active); with 786-0 renal, 11.6%; in the assay with COLO 205 colon, -40.9% (active); in the assay with DU-145 prostate, 6.06% (active); with K-562 leukemia it was 3.78% (active). Further, the growth in the assay on MALME-3M melanoma was -24.9% (active); in the assay on MDA-MB-231 breast, 8.48% (active); in the assay on RXF 393 renal it was -0.96% (active); in the assay with SF-268 CNS, 4.9% (active); in the assay on SF-295 CNS, -26.7% (active); in the assay on SF-539 CNS, -24.8% (active). Moreover, the growth with UACC-257 melanoma is -52.9% (active); with M14 melanoma, -44.6% (active).

For the molecule `N/N=C(\N)c1c(N)nc(=S)[nH]c1-c1ccc(Cl)cc1Cl`, the growth in the assay on NCI-H23 lung is 103%; in the assay with NCI-H226 lung it was 106%; with NCI-H322M lung, 106%; in the assay on HOP-62 NSCLC, 92.5%; with NCI-H460 lung it was 116%; with HOP-92 NSCLC, 76.2%. Further, the growth with NCI-H522 lung was 95.3%; with A549/ATCC NSCLC, 104%; in the assay with 786-0 renal it was 101%; in the assay on COLO 205 colon, 120%; in the assay on DU-145 prostate, 120%; in the assay with K-562 leukemia, 105%. Also, the growth was 92.3% in the assay on MALME-3M melanoma; 94.9% in the assay with MDA-MB-231 breast; 115% in the assay with RXF 393 renal; 108% in the assay with SF-268 CNS; 94.5% in the assay on SF-295 CNS; 94.6% in the assay with SF-539 CNS. The growth was 108% in the assay with UACC-257 melanoma and 107% with M14 melanoma.
